Hits are enriched below; roughly 4% of the tested compounds scored in any of these assays.
FBA Mtb inh – inhibitors of M. tuberculosis fructose-bisphosphate aldolase; P9WQA3; purified M. tuberculosis FBA, fluorescence read-out; inhibition, % at 1 µM; 360,000 compounds, 2.3% hits; AID 588726; in the data active = inhibition above about 27%;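 also: 0% = vehicle and 100% = reference inhibitor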
Rv3671c inh – inhibitors of M. tuberculosis serine protease Rv3671c. P9WHR9. inhibition, % at 5.96 µM. 320,000 compounds, 0.048% hits. AID 2606; in the data active = inhibition above about 38%;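 also: extracellular domain of Rv3671c used as enzyme; 0% = enzyme with DMSO and 100% = no enzyme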
Target sequence (P9WHR9 whole entry, looked up, the tested form may be a part): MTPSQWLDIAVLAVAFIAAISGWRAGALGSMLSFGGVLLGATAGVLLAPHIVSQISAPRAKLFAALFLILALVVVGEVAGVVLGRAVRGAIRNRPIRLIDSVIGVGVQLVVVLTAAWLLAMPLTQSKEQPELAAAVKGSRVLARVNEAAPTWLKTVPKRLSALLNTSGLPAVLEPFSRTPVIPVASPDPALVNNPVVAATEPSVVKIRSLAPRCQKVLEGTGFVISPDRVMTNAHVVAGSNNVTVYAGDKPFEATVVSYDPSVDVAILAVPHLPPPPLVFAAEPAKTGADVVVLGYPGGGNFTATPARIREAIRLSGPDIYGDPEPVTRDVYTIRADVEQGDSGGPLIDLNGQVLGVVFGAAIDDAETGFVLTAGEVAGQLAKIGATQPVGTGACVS
Mtb UGM inh – inhibitors of M. tuberculosis UDP-galactopyranose mutase; purified UGM, fluorescence polarization probe displacement; AID 504406; inhibition, % at 10 µM; 320,000 compounds, 0.06% hits; in the data active = inhibition above about 10%, passing the limit was not always enough; inconclusive = no clear call, values can overlap the other calls
GDH-TPI inh – GDH-TPI coupled enzyme inhibition counter-screen. AID 588335. 360,000 compounds, 1.2% hits. inhibition, % at 4.8 µM. GDH-TPI coupled enzyme counterscreen, NADH absorbance; in the data active = inhibition above about 30%;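 also: 0% = DMSO wells and 100% = wells lacking the enzyme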
Mtb betalactam – beta-lactam sensitization of Mtb H37Rv. M. tuberculosis H37Rv growth with meropenem, percent inhibition. inhibition, % at 25 µM. 330,000 compounds, 0.27% hits;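 also: growth measured after seven days incubation then overnight dye step; 0% = bacteria only wells and 100% = bacteria with antibiotic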
RecA splice inh – Mtb RecA intein splicing inhibition. cell-free RecA intein splicing, fluorescence. inhibition, % (concentration not given with the values). AID 2221. P9WHJ3. 290,000 compounds, 0.75% hits; in the data active = inhibition above about 30%; inconclusive = no clear call, values can overlap the other calls;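 also: 0% = vehicle wells and 100% = reference inhibitor control wells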
GFP chromophore – counter-screen: blocks GFP chromophore formation; 2,100 compounds, 83% hits; shares compounds with RecA splice inh; cell-free GFP chromophore formation, fluorescence; EC50, µM
An asterisk follows results filed as active; ? = inconclusive; . = no result shown. Unless noted, no rule for the calls is given here.

SMILES	FBA Mtb inh	Rv3671c inh	Mtb UGM inh	GDH-TPI inh	Mtb betalactam	RecA splice inh	GFP chromophore
CN(CCC#N)C(=O)COC(=O)C1c2ccccc2Oc2ccccc21	3	0	-1	-6	0	-2	.
COc1ccc(C(C[N+](=O)[O-])c2c(C)[nH]n(-c3ccccc3)c2=O)cc1 (stereo unspecified)	2	-159	1	2	25	95*	5.3*
CC1=NNC(=O)C1C(c1ccc(Cl)cc1)C(C#N)C#N (stereo unspecified)	1	-6	-2	1	-9	85*	11*
CCOC(=O)c1[nH]c2cc3c(cc2c1NC(=O)CN1CCCCC1C)OCO3 (stereo unspecified)	.	7	2	.	-5	2	.
COc1cccc(C=N[C@@H](CO)[C@@H](O)c2ccc([N+](=O)[O-])cc2)c1O	-5	-9	-2	4	-1	5	.
Cc1cc(Cl)ccc1OCCCC(=O)OCC(=O)Nc1cccc(S(N)(=O)=O)c1	3	-18	-3	9	-4	.	.
Cc1cccc(N2C(=O)C(Cl)=C(N3CCOCC3)C2=O)c1	0	0	0	24	?	87*	4.5*
O=c1cc(-c2ccc(Cl)cc2)[nH][nH]1	0	-153	0	-10	4	94*	1.9*
CCOC(=O)C1=CCN(S(=O)(=O)c2ccc(C)cc2)C1c1ccc(Cl)cc1 (stereo unspecified)	-2	.	.	.	.	.	.
CCOC(=O)C1=C(C)NC(C)=C(C(=O)OCC)C1c1cccs1	-3	-14	2	8	8	-1	.
Nc1ccc2c(c1)Cc1c(F)cccc1-2	0	.	.	6	.	.	.
COC(=O)c1ccc2nc(-c3ccc(F)cc3)c(Cc3ccsc3)n2c1	4	.	.	.	.	.	.
Cc1ccc2c(c1)sc1nncn12	-1	.	.	-1	.	.	.
COc1ccc(OC)c(C2C(C#N)=C(N)Oc3c2c(C)nn3-c2ccc(C)cc2)c1 (stereo unspecified)	0	11	0	8	47	44*	29*
Cc1sc(NC(=O)CSC2=NCCS2)nc1-c1ccccc1	2	-13	0	2	66	45*	>38
O=C(Oc1ccc(N2C(=O)CCC2=O)cc1)c1ccco1	-2	1	-5	4	-9	31*	0.61*
c1cncc(-c2ccnc3ncnn23)c1	1	7	-1	12	0	-1	.
CC1(C(=O)NS(=O)(=O)c2ccc(Cl)cc2)CCN1C(=O)Cc1ccsc1 (stereo unspecified)	1	.	.	0	.	.	.
CCCC(=O)Nc1ccc(C2C(=O)c3ccccc3C2=O)cc1	-7	2	-2	8	0	1	.
CCOC(=O)c1sc(N(Cc2ccccc2)C(=O)CCl)nc1C	3	3	2	-1	0	88*	3.1*
Cc1cc(C(c2ccc(O)cc2)c2cc(C)c(O)cc2C)c(C)cc1O	0	-12	3	4	16	33*	>38
CCOC(=O)c1c(C)[nH]c2cc(Br)c(OC)cc12	0	-5	2	3	39	-4	.
CCCCc1nnc(NC(=O)c2ccccc2OCc2c(C)noc2C)s1	1	0	1	0	-10	3	.
O=S(=O)(Nc1ccc(O)c2ccccc12)c1ccc(F)cc1	-2	-98	8	6	-1	94*	0.15*
CCOc1ccc(/C=N/NC(=O)c2cccc3ccccc23)c(OCC)c1	3	.	2	16	-4	0	.
SMILES	FBA Mtb inh	Rv3671c inh	Mtb UGM inh	GDH-TPI inh	Mtb betalactam	RecA splice inh	GFP chromophore
CC1CCN(CCC(=O)Nc2ccc(F)c(F)c2)CC1	0	4	0	-3	-4	0	.
Cc1[nH]nc2c1C(c1ccc(Cl)cc1)C(C#N)=C(N)O2 (stereo unspecified)	-4	-7	1	1	-1	75*	29*
CC(C)(C)c1ccc(S(=O)(=O)/N=C2\C=C(NS(=O)(=O)c3ccccc3)C(=O)c3ccccc32)cc1	-8	-56	0	7	6	63*	7.9*
N#C/C(=C/Nc1ccccc1F)S(=O)(=O)c1ccc(Cl)cc1	-2	-8	2	0	-4	-6	.
COC(=O)C1=NN(C(C)=O)C2(CC(=O)N(c3cc(C)cc(C)c3)C2=O)C1 (stereo unspecified)	2	0	2	-1	-9	30*	>38
Cc1ccccc1-n1ncc2c([N+](=O)[O-])cc([N+](=O)[O-])cc21	1	5	0	15	99	85*	5.8*
Cc1ccc(NC(=O)CSCc2cc(=O)n3ccsc3n2)c(C)c1	1	-3	1	3	-7	0	.
O=C1CCCC(O)=C1C(C#Cc1ccccc1)C1=C(O)CCCC1=O	-5	6	4	9	0	30*	12*
COc1ccc(/C=C2/C(=O)N(Cc3ccccc3)N=C2C)cc1	5	-59	-2	2	2	59*	7.3*
CC(NC(=O)COC(=O)c1cc(NS(=O)(=O)c2ccc(Cl)c([N+](=O)[O-])c2)ccc1O)C1CC2CCC1C2 (stereo unspecified)	0	-28	1	4	1	48*	>38
Cc1cc(C)c2c(N)c(C(=O)Nc3ccccc3F)sc2n1	26	-3	0	11	-7	-37	.
O=c1cc(-c2ccc(Cl)c(Cl)c2)[nH][nH]1	-4	-57	-3	8	1	88*	6.6*
CS(=O)(=O)c1ccc(C(=O)OCc2nnc(-c3ccc(Cl)cc3)o2)cc1[N+](=O)[O-]	87*	-10	-3	3	-2	67*	6.8*
COc1ccc(-c2nc3ccc(Br)cn3c2Cc2cccc(Cl)c2)cc1OC	-1	.	.	.	.	.	.
Cc1nc2ccccc2c2c1C(=O)N(Cc1cccnc1)C2=O	-1	-4	2	1	3	54*	0.81*
COc1cc(/C=N\NC(=O)c2ccccc2F)ccc1Oc1ccc([N+](=O)[O-])cn1	-2	8	2	24	9	34*	>38
Fc1ccc(Nc2nc(Oc3ccccc3F)nc(N3CCCC3)n2)cc1	0	-11	0	-3	-7	8	12*
NC(=O)CN1CCN(CCN2C(=O)c3cccc4cccc(c34)C2=O)CC1	1	-5	0	1	-6	-3	.
O=C(COc1ccc2c3c(c(=O)oc2c1)CCC3)N1CCCC1	26	-7	2	5	-14	3	.
